Assay outcomes deposited in PubChem by Sanford-Burnham Center for Chemical Genomics.
Rows were chosen to be rich in hits. Some 1.1% of all compounds tested hit in one or more screens of this group.
aDG glyco up = activators of alpha-DG glycosylation, primary screen, uHTS, Pro5-aDG cells, AlphaScreen. alpha-DG glycosylation AlphaScreen (IIH6); 0% Pro5, 100% B10-LARGE cell signal. activation, % at 10 µM. 360,000 compounds, 0.22% hits. AID 624168, 2012;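 active = activation of at least 8% versus controls, or a plate z-score of at least 8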;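 note: Pro5 are CHO cells carrying HIG-tagged alpha-DG that lacks glycosylation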
FAS-TE inh = FAS thioesterase domain inhibitors, primary screen, biochemical, fluorescence intensity, uHTS; inhibition, % at 15 µM; recombinant FAS-TE, OMFH fluorogenic substrate, fluorescence endpoint; AID 602261, 2012; 360,000 compounds, 0.67% hits;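 active = compounds whose normalised, plate-corrected inhibition of enzyme fluorescence in the single-dose primary screen is 50% or more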;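 note: 0% = DMSO with enzyme and 100% = substrate without enzyme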
GC-A act = GC-A stimulated cGMP production enhancers – HEK293 GC-A cells, cGMP TR-FRET, EC30 ANP, primary screen. Atrial natriuretic peptide receptor 1 (Homo sapiens), P16066. 0% at EC30 ANP, 100% saturating ANP. activation, % at 10 µM. 370,000 compounds, 0.14% hits. AID 1671463, 2021; in the data active = activation above about 40%
Target sequence (P16066 whole entry, looked up): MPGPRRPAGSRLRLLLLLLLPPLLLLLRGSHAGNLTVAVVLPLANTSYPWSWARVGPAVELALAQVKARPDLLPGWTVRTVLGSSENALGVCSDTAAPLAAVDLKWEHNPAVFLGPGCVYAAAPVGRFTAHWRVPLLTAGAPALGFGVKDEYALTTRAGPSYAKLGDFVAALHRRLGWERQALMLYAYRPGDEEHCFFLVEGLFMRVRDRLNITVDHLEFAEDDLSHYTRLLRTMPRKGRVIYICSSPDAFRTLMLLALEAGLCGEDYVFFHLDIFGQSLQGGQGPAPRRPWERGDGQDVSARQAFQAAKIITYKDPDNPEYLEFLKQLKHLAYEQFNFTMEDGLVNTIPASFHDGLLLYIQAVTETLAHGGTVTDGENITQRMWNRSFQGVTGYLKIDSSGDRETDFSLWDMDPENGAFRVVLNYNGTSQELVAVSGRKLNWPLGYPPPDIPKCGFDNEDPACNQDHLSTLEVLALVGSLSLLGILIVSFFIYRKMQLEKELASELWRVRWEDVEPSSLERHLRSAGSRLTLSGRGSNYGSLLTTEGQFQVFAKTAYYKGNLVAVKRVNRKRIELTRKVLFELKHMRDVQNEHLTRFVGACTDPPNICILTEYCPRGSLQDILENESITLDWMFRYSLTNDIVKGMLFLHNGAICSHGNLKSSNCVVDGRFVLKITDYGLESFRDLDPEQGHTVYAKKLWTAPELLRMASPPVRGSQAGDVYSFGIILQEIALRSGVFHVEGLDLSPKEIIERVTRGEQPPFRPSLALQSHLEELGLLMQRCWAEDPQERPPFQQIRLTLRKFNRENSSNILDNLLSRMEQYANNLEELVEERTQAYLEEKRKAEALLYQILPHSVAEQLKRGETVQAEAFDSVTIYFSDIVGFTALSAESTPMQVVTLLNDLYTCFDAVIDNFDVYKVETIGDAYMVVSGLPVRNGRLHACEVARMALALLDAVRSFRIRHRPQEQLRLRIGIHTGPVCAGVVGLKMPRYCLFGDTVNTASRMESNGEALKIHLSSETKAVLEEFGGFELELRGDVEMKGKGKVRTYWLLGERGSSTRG
GC-B act = human GC-B receptor activators, primary screen, HEK293 GC-B cells, cGMP TR-FRET, EC30 CNP | Atrial natriuretic peptide receptor 2 (Homo sapiens), P20594 | 0% at EC30 CNP, 100% saturating CNP | activation, % at 10 µM | 370,000 compounds, 0.11% hits | AID 1920062, 2024;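 active = activation at 10 µM reaching about 35% in either raw or pattern-adjusted values, limit read from the data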
FAS-TE conf = FAS thioesterase domain inhibitors, confirmation, biochemical, fluorescence intensity, single concentration; shares compounds with FAS-TE inh; recombinant FAS-TE, OMFH fluorogenic substrate; inhibition, % at 15 µM; 2,300 compounds, 45% hits;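 active = compounds inhibiting the enzyme by at least 50% at 15 µM in any one of the replicates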;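 note: 0% = enzyme with DMSO only and 100% = wells lacking enzyme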
* marks the source's active call; other numbers are inactive results; . = not tested or not shown.

SMILES | aDG glyco up | FAS-TE inh | GC-A act | GC-B act | FAS-TE conf
CC(=O)N1N=C(c2cccc([N+](=O)[O-])c2)OC1c1ccc(Br)cc1 (stereo not drawn) | -0.2 | 50.8* | -1.8 | 0.2 | 20.2
COc1ccc(-c2nn(-c3ccccc3)cc2/C=N/NC(=S)NC(C)C)cc1OC | -0.3 | 55.6* | 30.8 | 41.9* | 14.8
S=C(NCCc1ccccc1)Nc1ccc(Cl)cc1 | 0.5 | 11.2 | 8.4 | 7.5 | .
O=C(Nc1ccccc1)c1ccc(Nc2c([N+](=O)[O-])cc([N+](=O)[O-])c3ccccc23)cc1 | 2.1 | 68.8* | -2.3 | 0.8 | 38.4
O=C1CSc2ccc(C(=O)N3CCCC(C(=O)N4CCCC4)C3)cc2N1 (stereo not drawn) | . | . | 2.4 | -2.3 | .
O=C(NCc1ccc(Cl)cc1)C1=Cc2cc(Cl)ccc2OC1 | 0.2 | 63.5* | 6.4 | 5.5 | 40.4
CC(C)(C)OC(=O)N1CCC2(CC1)Oc1ccc(F)cc1C(=O)C21CC(c2ccccc2)=NO1 (stereo not drawn) | 0.3 | 58.7* | -1.4 | 4.8 | 10.3
COc1ccc([C@@H]2[C@@H]3C(=O)N(C(C)(C)C)C(=O)[C@@H]3[C@]3(Cc4ccc(Cl)cc4)C(=O)N(c4ccc(Br)cc4)C(=O)N23)cc1 | 1.2 | 87.6* | -2.8 | 0.5 | 55.0*
COC(=O)c1cc(C(=O)Nc2nnc(CC(C)(C)C)s2)cc([N+](=O)[O-])c1 | -0.1 | 52.5* | -1.6 | -0.4 | 58.7*
COC(=O)C1=C(C)N(Cc2cccc(C(F)(F)F)c2)C(=NCc2cc(OC)c(OC)c(OC)c2)NC1c1ccc(Cl)cc1 (stereo not drawn) | . | . | -23.4 | -22.0 | .
Nc1[nH]c(C(=O)c2ccccc2)c(-c2ccccc2Cl)c1C(=O)NCCc1c[nH]c2ccccc12 | . | . | -8.9 | -10.6 | .
CCOC1=C2[C@H](c3ccccc3)N(S(=O)(=O)c3ccc(C)cc3)C(C(C)(C)C)[C@H]2C(C#N)(C#N)C(C#N)(C#N)C1 (stereo partly drawn) | -0.1 | 77.5* | -17.4 | -7.9 | 11.9
O=S(=O)(Nc1cccc(-c2ccc(N3CCCCCC3)nn2)c1)c1ccc(F)cc1 | 0.2 | 62.4* | 0.3 | -8.0 | 10.6
Cc1cccc(C2=NN(c3ccccc3)[C@@H](C(=O)N3CCOC3=O)[C@@H]2C)c1 | -0.3 | 18.6 | -1.9 | 3.3 | .
COc1ccc(-c2cc(C(=O)Nc3ccccc3O)c3ccccc3n2)cc1OC | -0.7 | -6.7 | 0.0 | 6.3 | .
Cc1onc(-c2ccccc2)c1C(N)=O | 1.3 | -1.3 | 1.4 | 4.0 | .
Cc1ccc(NC(=O)Cn2nnc(-c3ccccc3F)n2)cc1C | . | . | 0.9 | 0.9 | .
O=C1OCCC1Sc1nnnn1-c1ccccc1 (stereo not drawn) | 0.1 | -15.0 | -1.7 | 0.8 | .
COc1ccc(C2CC(c3cccs3)=NN2C(=O)CSc2nc(=O)n3ccccc3n2)cc1 (stereo not drawn) | 0.0 | 43.0 | 8.2 | 7.6 | .
CCN(Cc1ccccc1)C(=O)c1c[nH]c2ccc(S(=O)(=O)N(C)CCC#N)cc2c1=O | -0.1 | 58.8* | 0.2 | 4.9 | 67.0*
O=C(NCC1CCCCC1)C12CN(Cc3ccccc3)CC1C(c1cccc([N+](=O)[O-])c1)=NO2 (stereo not drawn) | -0.5 | 54.2* | -4.2 | 0.2 | 29.5
Cc1nc(Sc2ccccc2)c(C#N)c(C)c1[N+](=O)[O-] | 0.1 | 59.4* | 0.0 | -1.4 | 46.2*
COc1cc(N2C[C@@]3(O)CC[C@@H](O)[C@@H](OC)[C@@H]3[C@@](C)(O)[C@@H]2CC=C(C)C)cc(OC)c1OC | . | . | -3.1 | 2.5 | .
Cc1ccc(-c2nnc3ccc(SCC(=O)N4CCCc5ccccc54)nn23)cc1 | -0.3 | 73.7* | 1.1 | -1.6 | 70.0*
COc1ccc(S[C@]2(C(=O)N3CCOCC3)CC(=O)N(P(=O)(OC)OC)[C@@H]2c2ccc(OC)cc2)cc1 | . | . | 1.9 | 3.5 | .
SMILES | aDG glyco up | FAS-TE inh | GC-A act | GC-B act | FAS-TE conf
COc1ccccc1NC(=O)/C=C/c1cc([N+](=O)[O-])ccc1OC(F)F | 0.1 | 4.4 | -13.2 | -10.9 | .
COc1ccc(-c2csc(N3C(=O)C4C5c6ccccc6C(c6ccccc65)C4C3=O)n2)cc1 (stereo not drawn) | -0.2 | 63.2* | 0.6 | 0.5 | 33.8
O=C(OC12CCCN(C1)/C(=C/c1ccc(Cl)cc1)C2)C1CCCCC1 (stereo not drawn) | . | . | 1.7 | -4.9 | .
COc1ccc(S(=O)(=O)N2CCC(CN3C(=O)c4cccc5cccc(c45)C3=O)CC2)cc1 | -0.3 | 63.4* | -4.8 | -5.6 | 25.4
COc1ccc2c(c1)c(CC(=O)Nc1ccccc1OC)c(C)n2C(=O)c1ccc(Cl)cc1 | -0.5 | 51.6* | -9.8 | -0.8 | 12.2
C/C=C/C=C/C(=O)N1C[C@H](C)N(C)C[C@H]1C | . | . | 2.4 | 7.9 | .
COc1ccc(N2C(=O)N3[C@H](c4ccc(Cl)cc4)[C@@H]4C(=O)N(C5CCCCC5)C(=O)[C@@H]4[C@]3(Cc3ccc(Cl)cc3)C2=O)cc1 | 0.1 | 87.9* | 0.6 | 0.8 | 28.8
COc1cc2c(-c3ccc4[nH]ccc4c3)c(-c3ccc(C#N)cc3)oc(=O)c2cc1OC | 0.7 | 54.9* | -4.4 | 7.0 | 28.1
CCCNC(=O)c1nnsc1S(=O)(=O)c1ccc(Cl)cc1 | -0.7 | 52.9* | 19.9 | 28.0 | 70.2*
Cc1nn(-c2ccc([N+](=O)[O-])cc2)c2c1C(c1cccc(Br)c1)N1C(=N2)C(=O)Nc2ccccc21 (stereo not drawn) | -0.8 | 70.4* | -8.5 | -2.3 | -37.4
CCN1CCN(c2nc3c(C)cccn3c(=O)c2/C=C(\C#N)S(=O)(=O)c2ccccc2)CC1 | -0.1 | 8.7 | 17.6 | 4.9 | .
COc1cc(S(=O)(=O)Nc2ccc(C)cc2)ccc1N=Cc1c(C)[nH]n(-c2ccc(C)cc2)c1=O | 0.2 | 77.2* | 2.4 | -0.8 | 11.3
Cc1cccc(NC(=O)CSc2nc3c(oc4ccccc43)c(=O)n2-c2ccccc2)c1 | -0.1 | 57.2* | 0.7 | -7.4 | 34.7*
CC#CCN1c2ccccc2[C@]23C[C@@H](C(=O)OC)N(C(=O)c4ccco4)C2=NC(C(=O)OC)=C(C(=O)OC)[C@H]13 | -0.5 | -9.3 | -6.1 | -15.2 | .
